# Screening data from PubChem.
# ERa coact inh – blocks coactivator binding to human estrogen receptor alpha; P03372; TR-FRET ER-alpha LBD / SRC-1 peptide, estradiol-bound; inhibition, % at 25.6 µM; 86,000 compounds, 1.7% hits; AID 629; in the data active = inhibition above about 50%;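 also: 0% = receptor plus peptide control and 100% = peptide only without receptor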
# Target sequence (P03372 whole entry, looked up, the tested form may be a part): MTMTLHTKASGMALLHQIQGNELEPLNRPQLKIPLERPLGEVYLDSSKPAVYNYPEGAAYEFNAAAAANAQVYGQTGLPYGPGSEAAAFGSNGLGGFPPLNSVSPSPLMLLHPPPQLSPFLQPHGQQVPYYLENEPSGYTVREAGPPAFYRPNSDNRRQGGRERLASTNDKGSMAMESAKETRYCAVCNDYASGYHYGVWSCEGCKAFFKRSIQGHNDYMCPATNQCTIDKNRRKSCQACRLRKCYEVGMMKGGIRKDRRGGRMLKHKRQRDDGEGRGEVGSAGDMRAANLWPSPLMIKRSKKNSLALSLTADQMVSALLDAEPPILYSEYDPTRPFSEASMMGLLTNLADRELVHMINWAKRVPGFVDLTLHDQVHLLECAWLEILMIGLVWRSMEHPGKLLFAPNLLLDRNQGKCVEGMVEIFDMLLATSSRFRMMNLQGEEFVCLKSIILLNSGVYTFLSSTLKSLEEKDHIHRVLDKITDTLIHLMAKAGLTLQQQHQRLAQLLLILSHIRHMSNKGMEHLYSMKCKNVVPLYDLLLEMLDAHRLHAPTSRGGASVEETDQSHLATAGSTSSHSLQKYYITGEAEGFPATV
# ERa coact pot – enhances coactivator binding to human estrogen receptor alpha; AID 639; TR-FRET ERalpha-LBD/SRC-Cy5 coactivator binding, 2 h; 100 = basal binding, no effect; coactivator binding (% of control), % at 25.6 µM; 86,000 compounds, 1.3% hits; in the data active = activity above about 200%;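 also: binding measured in presence of low estradiol as agonist stimulus; 0% = peptide alone without receptor and 100% = receptor with peptide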
# Smad3 inh – blocks human Smad3 binding to FoxH1 peptide; TR-FRET Smad3/Dy647-FoxH1 peptide binding, europium anti-His; inhibition, % at 25 µM; 88,000 compounds, 0.29% hits;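 active = compounds that reduce the energy-transfer binding signal between the protein and its labelled peptide by more than half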;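 also: 0% = Smad3 plus labelled peptide maximal FRET and 100% = peptide-only background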
# Calb biofilm kill – kills Candida albicans biofilms; C. albicans biofilm + clotrimazole, Alamar Blue; inhibition, % at 6 µM; 85,000 compounds, 0.14% hits; AID 834;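 active = inhibition above 20%; inactive = inhibition below 20%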;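 also: preformed 24 hr biofilms exposed to compound for 48 hr; 0% = biofilm without compound and 100% = blank killed by clotrimazole plus chlorhexidine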
# ERb coact inh – blocks coactivator binding to human estrogen receptor beta; Q92731; TR-FRET ER-beta LBD / SRC1-Cy5 peptide binding; receptor agonist-loaded with 1 µM estradiol; inhibition, % at 25.6 µM; 86,000 compounds, 1.3% hits;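 active = compounds whose percent inhibition of the receptor-coactivator binding signal exceeds about 50% in the single-dose screen, limit read from the data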;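 also: 0% = receptor plus peptide wells without compound and 100% = peptide-only wells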
# Starred values were filed as active, the others as inactive; . = no result given; [ ] = another dose, or the depositor's remark. Sampled rows, rich in hits. Any-hit rate of the full collection: about 3.8%.
SMILES,ERa coact inh,ERa coact pot,Smad3 inh,Calb biofilm kill,ERb coact inh
COc1ccc(NC(=O)c2ccc3c(=O)n(Cc4ccco4)c(=S)[nH]c3c2)c(OC)c1,73*[fluorescence artefact?],110,0,8,13
COc1ccc2nc(NC(=O)c3cnccn3)sc2c1,75*[fluorescence artefact?],46,10,8,50
O=C(Cn1c(=O)n(Cc2ccco2)c(=O)c2c3c(sc21)CCCCC3)c1ccccc1,66*,67,7,6,47
CCOc1ccc(Nc2oc(-c3ccccc3Cl)nc2C#N)cc1,71*,23,15,0,31
Cc1cc(C)c(C#N)c(SCc2cc3c(cc2Cl)OCO3)n1,56*[fluorescence artefact?],189,-4,4,58*[fluorescence artefact?]
O=C1CC(c2ccco2)=Nc2ccccc2N1,-4,106,-5,2,-11
Cc1cc2c(=O)[nH]c(N)nc2nc1C,.,.,-25,.,.
N#C[C@@H](N=Nc1ccccc1C(=O)O)C(N)=O,.,.,12,.,.
COc1ccc2[nH]c3nc(SCc4nnc(-c5ccccc5)o4)nnc3c2c1,85*[fluorescence artefact?],54,7,-3,52*[fluorescence artefact?]
Cc1cc(C(C)(C)C)cc(CNC2CCCCC2)c1O,.,.,2,.,.
CCC(Sc1nc2ccccc2s1)C(=O)Nc1cc(C)on1 (centres undefined),-1,99,-1,3,-9
C=CCNC(=O)Nc1ccc2oc(C)nc2c1,15,110,8,6,86*[fluorescence artefact?]
O=C(NCc1ccccc1)c1ccc2nc(-c3ccco3)c(-c3ccco3)nc2c1,93*[fluorescence artefact?],36,5,-2,97*[fluorescence artefact?]
S=c1nc(-c2nc(=S)[nH]c3c2CCCCCCCCCC3)c2c([nH]1)CCCCCCCCCC2,.,.,-2,.,.
C[C@@H]1CCCN(CP(=O)(c2ccccc2)c2ccccc2)C1,.,.,-5,.,.
C[C@]12CC[C@H](O)C[C@@H]1CC[C@H]1[C@H]2CC[C@]2(C)[C@@H]1CC[C@H]2c1cc(C(F)(F)F)n[nH]1,.,.,4,.,.
Cc1ccc(-c2nn(CC(=O)NCc3cc(-c4nn(C)c(=O)c5ccccc45)ccc3C)c(=O)c3ccccc23)cc1,88*[fluorescence artefact?],66,-59,1,64*[fluorescence artefact?]
CN1C(=O)c2c(sc3c2CCCC3)NC1c1ccccc1O (centres undefined),19,61,-10,9,78*[fluorescence artefact?]
c1cc2c(cc1C(N1CCNCC1)N1CCNCC1)OCO2,.,.,-12,.,.
O=C(COc1ccccc1)Nc1ccc(Cl)c(-c2nc3ncccc3o2)c1,50*,226*[fluorescence artefact?],12,4,44
O=C(NCc1ccc2c(c1)OCO2)c1ccc(C2SCC(=O)N2Cc2ccco2)cc1 (centres undefined),43,215*[fluorescence artefact?],4,3,33
CN(C)c1ccc(NC(=O)CN2C(=O)CC(c3ccccc3)=Nc3ccccc32)cc1,93*[fluorescence artefact?],38,5,3,66*[fluorescence artefact?]
C/C(N)=C(/C#N)C(=O)CSc1ncnc2ccccc12,43,51,9,5,45
Nc1ccc(N2CCN(C(=O)c3ccco3)CC2)cc1,85*[fluorescence artefact?],3,8,2,55*[fluorescence artefact?]
Cc1ccc(-c2nnc3sc(C4COc5ccccc5O4)nn23)cc1 (centres undefined),9,110,8,6,29
SMILES,ERa coact inh,ERa coact pot,Smad3 inh,Calb biofilm kill,ERb coact inh
COC(=O)c1ccc(Oc2nc(C(N)=O)cc(-c3ccccc3)n2)cc1,47,264*[fluorescence artefact?],5,-3,20
COc1ccc(CNC(=O)COC(=O)c2cc(-c3cccs3)nc3ccccc23)cc1OC,37,72,-2,-4,6
CCn1c(=O)cc(C(=O)OC)sc1=Nc1ccc(F)c(F)c1,-8,82,3,8,95*[fluorescence artefact?]
CCc1nc(SCC(=O)NCCc2ccccc2)c2oc3ccccc3c2n1,42,99,7,13,24
Cc1ncn(-c2ccccc2O)c1C,.,.,20,.,.
CC(C)NC(=O)CN1C(=O)NC(CCc2ccccc2)C1=O (centres undefined),61*[fluorescence artefact?],107,-1,-2,-4
COCCn1c(SCC(=O)Nc2ccc(NC(=O)c3ccco3)c(OC)c2)nc2ccccc2c1=O,29,160,-10,-1,25
CN1CCc2nc(N)nc(-c3nc(N)nc4c3CN(C)CC4)c2C1,.,.,23,.,.
Cc1nc(CSc2nnc3scc(-c4ccccc4)n23)cs1,4,121,2,.,-3
CCOC(=O)Cc1csc(NC(=O)c2ccc(OC)c(OC)c2)n1,-6,100,-2,4,-11
CN(C)c1ccc(NC(=O)Cn2cc3c(n2)CCCC3)cc1,85*[fluorescence artefact?],16,-2,19,95*[fluorescence artefact?]
Nc1ccc(-c2ccc(Nc3cc(S(=O)(=O)O)c(N)c4c3C(=O)c3ccccc3C4=O)cc2)c(S(=O)(=O)O)c1,.,.,94*,.,.
c1ccc(-n2ncc3c2ncn2nc(-c4ccco4)nc32)cc1,45,315*[fluorescence artefact?],33,5,49
Nc1nc2c(c(=O)[nH]1)CN(c1ccc(S(N)(=O)=O)cc1)CN2,.,.,24,.,.
COc1cccc(NC(=O)Cc2nnc(SCC(=O)c3ccccc3)n2C)c1,-1,103,-10,6,-4
Cn1c(=O)c2c(nc(CN3CCc4ccccc4C3)n2Cc2ccc(F)cc2)n(C)c1=O,-5,111,3,6,-5
O=C(O)CCNCC(=O)O,.,.,-1,.,.
O=C(CSc1nc2sc3c(c2c(=O)n1Cc1ccco1)CCC3)N1CCc2ccccc21,36,344*,-43,4,36
COc1ccc(N=C2C(=O)Nc3c(C)cccc32)cc1,22,105,2,7,41
COc1ccc(-c2nn(C)c(=O)c3ccccc23)cc1NC(=O)COc1ccc(C)cc1,11,487*[fluorescence artefact?],-6,6,16
Cc1cc2sc(C(=O)O)c(C)c2s1,21,105,54*[fluorescence artefact?],5,-2
CCOC(=O)C1CCCN(c2c(NCc3ccco3)c(=O)c2=O)C1 (centres undefined),1,146,7,2,-7
CC(C)C1=C[C@@]23CC[C@@H]4[C@](C)(CCC[C@@]4(C)C(=O)O)[C@@H]2C[C@@H]1[C@H](C(=O)O)[C@@H]3C(=O)O,.,.,87*,.,.
CCC(Sc1nc2cc3c(cc2c(=O)n1Cc1ccco1)OCO3)C(=O)Nc1cccc(OC)c1 (centres undefined),8,110,-2,3,12
Cc1ccc2c(c1)N(C(=O)c1ccco1)C(C)(C)c1ssc(=S)c1-2,7,84,-9,64*,-1
SMILES,ERa coact inh,ERa coact pot,Smad3 inh,Calb biofilm kill,ERb coact inh
Cn1c(=O)c2c(nc(C(=N)SCC(=O)O)n2C)n(C)c1=O,.,.,10,.,.
COc1ccc(Cl)cc1NC(=O)c1ocnc1C,52*,55,2,2,62*
Cc1ccc(OCC(=O)Nc2ccc(O)c(C(=O)O)c2)cc1C,21,99,8,5,5
O=S(=O)(Nc1ncnc2sc3c(c12)CCC3)c1ccc2ccccc2c1,38,59,0,-4,53*
O=S(=O)(O)CCCc1cccc2ccccc12,.,.,7,.,.
CCOC(=O)c1[nH]c(C)c(/C(O)=C2\C(=O)C(=O)N(CCN(C)C)C2c2ccncc2)c1C (centres undefined),-22,97,0,8,4
CCN(c1ccccc1)S(=O)(=O)c1cc(C(=O)O)ccc1C,76*,12,15,7,74*
C[C@@H](CNC(N)=O)NC(N)=O,.,.,-19,.,.
Cc1cc(C)c2c(=O)[nH]n(C(C)C)c2n1,-20,295*,14,13,-17
